Bioassay records from PubChem BioAssay.
An excerpt weighted towards active compounds, which were near 18% of everything screened.
IL-1B inflam inh: inhibitors of inflammasome signaling (IL-1 beta secretion). activity change, % at 57.5 µM. 4.7% of 360,000 active. THP-1 LPS/ATP IL-1B secretion, AlphaLISA, 16 h; stronger effect = lower value; in the data active = activity change below about -50%; inconclusive = mostly about -30% to -49%
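Secreted IL-1B measured by AlphaLISA bead assay after 16 h compound exposure of THP-1 cells; compounds (final up to 57.5 uM) added 1 h before LPS (250 ng/mL) and ATP (1.25 mM) stimulation; lower signal means less secretion.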
CtBP-E1A blk: blocks the CtBP interaction with E1A; AlphaScreen GST-E1A/His-CtBP binding, 1536-well; stronger effect = lower value; activity change, % (no concentration beside the values); 0.49% of 340,000 active; AID 651724; in the data active = activity change below about -65%; inconclusive = mostly about -30% to -63%
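Steps: dispense buffer (Tris pH 8.0, NaCl 300 mM, TCEP 1 mM, BSA, Tween 20); add 5X protein mix (GST-E1A, His-CtBP, 125 nM each); pin 23 nL compound; 2 h at 37 °C, dark; add 5X beads (50 ug/mL); 1 h; read.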
TDP1 cell CPT: growth inhibition of DT40 Tdp1-/-;hTDP1 cells with camptothecin (screen for TDP1 inhibitors); 12% of 420,000 active; Potency, µM (highest dose often 46.2 µM), actives largely listed as inhibitors; chicken DT40 Tdp1-/-;hTDP1 cells + 20 nM CPT, ATP luminescence, 48 h; also: nearly all actives have a fitted effect of over 55% in size
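Chicken DT40 Tdp1-/- cells stably complemented with human TDP1 were seeded at 400 cells/well in medium containing 20 nM camptothecin, exposed to pin-transferred compounds, and grown at 37 °C for at least 48 hr. Viability was read as ATP luminescence.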
TDP1 cell noCPT: qHTS for Inhibitors of human tyrosyl-DNA phosphodiesterase 1 (TDP1): qHTS in cells in absence of CPT | DT40 Tdp1-/- hTDP1 cells, no CPT, ATP luminescence, 48 h | Potency, µM (titrated, usually from 46.2 µM), most hits filed as inhibitors | 15% of 420,000 active | AID 686978, 2013; also: nearly all actives have a fitted effect of over 55% in size
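Readout: luminescence from CellTiter-Glo after 30 min in the dark at RT. Cells: DT40 Tdp1-/- with stable hTDP1, 400/well. Exposure: compounds alone, ≥48 hr, 37 °C.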
TDP1 inh: inhibitors of human tyrosyl-DNA phosphodiesterase TDP1. Potency, µM (series often up to 130 µM), usual class: inhibitors. recombinant TDP1, AlphaScreen DNA substrate cleavage. 0.28% of 350,000 active. Q9NUW8; also: nearly all actives have a fitted effect of over 40% in size
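Steps: enzyme plus compound, 15 min RT; add biotin/phosphotyrosine-FITC oligonucleotide (15 nM final), react 5 min; add donor/acceptor beads (10 ug/ml final), 10 min; read AlphaScreen. Tdp1 at 1 nM final.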
Six1-Eya2 blk: Six1/Eya2 interaction inhibition; Q15475+O00167; AlphaScreen GST-Six1/His-Eya2 binding, biochemical; stronger effect = lower value; AID 651725; activity change, % (test concentration not listed); 0.56% of 360,000 active; in the data active = activity change below about -65%; inconclusive = mostly about -30% to -63%
Target sequence (O00167 whole entry, looked up): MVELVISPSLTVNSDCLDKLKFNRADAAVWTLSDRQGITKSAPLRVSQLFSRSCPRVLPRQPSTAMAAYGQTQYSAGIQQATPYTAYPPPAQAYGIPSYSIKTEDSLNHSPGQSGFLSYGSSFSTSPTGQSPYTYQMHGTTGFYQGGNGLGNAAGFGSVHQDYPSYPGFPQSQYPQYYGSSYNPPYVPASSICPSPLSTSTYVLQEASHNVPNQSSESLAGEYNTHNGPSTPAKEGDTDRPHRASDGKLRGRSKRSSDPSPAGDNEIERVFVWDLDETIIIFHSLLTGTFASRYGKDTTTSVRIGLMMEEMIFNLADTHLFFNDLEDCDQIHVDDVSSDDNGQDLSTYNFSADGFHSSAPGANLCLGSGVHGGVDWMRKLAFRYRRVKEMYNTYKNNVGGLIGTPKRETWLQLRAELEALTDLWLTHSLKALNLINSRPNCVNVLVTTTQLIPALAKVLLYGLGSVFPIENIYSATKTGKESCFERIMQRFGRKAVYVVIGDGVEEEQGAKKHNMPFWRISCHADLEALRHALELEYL
Target sequence (Q15475 whole entry, looked up): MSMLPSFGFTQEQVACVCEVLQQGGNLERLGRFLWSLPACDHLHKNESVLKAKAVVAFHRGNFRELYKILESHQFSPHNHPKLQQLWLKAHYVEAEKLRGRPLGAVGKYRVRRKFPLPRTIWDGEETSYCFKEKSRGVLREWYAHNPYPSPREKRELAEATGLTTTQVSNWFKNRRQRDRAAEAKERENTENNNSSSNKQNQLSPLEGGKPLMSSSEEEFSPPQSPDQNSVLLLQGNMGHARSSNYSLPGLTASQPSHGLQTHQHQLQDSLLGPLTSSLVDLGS
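AlphaScreen with GST-Six1 and His-Eya2 (5X mix: 250 nM and 500 nM), glutathione donor and nickel acceptor beads; buffer 50 mM Tris pH 8.0, 300 mM NaCl, 1 mM TCEP; 1 h at 37 C in the dark.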
Numbers stand for hits; ! = not active in a repeat. Unless noted, calls follow the shape of the dose curve; as a rule, active = well fitted curve in the direction sought with a large enough effect; inconclusive = small, poorly fitted or top-dose-only effect, or another doubt; inactive = no such curve, though single readings can be large; an effect the other way counts as inactive or inconclusive.

`COc1cccc(-n2c(SCc3ccccn3)nc3c(c2=O)SCC3)c1` gave IL-1B inflam inh inactive, CtBP-E1A blk inactive, TDP1 cell CPT inactive, TDP1 cell noCPT inconclusive, TDP1 inh inactive and Six1-Eya2 blk inactive.
For Cc1nc(C)c(-c2ccc(SCC(=O)Nc3ccc(Br)cc3)nn2)s1 the results were TDP1 cell CPT 21µM, TDP1 cell noCPT inconclusive and TDP1 inh inactive.
For CCC1CCCCN1C(=O)CSc1nnc(-c2c[nH]c3ccccc23)o1 (stereo not drawn) the results were IL-1B inflam inh inactive, CtBP-E1A blk inconclusive, TDP1 cell CPT 21µM, TDP1 cell noCPT inconclusive, TDP1 inh inactive and Six1-Eya2 blk inactive.
`COc1ccc(-c2ccc(C(=O)NCc3ccncc3)c3occc23)c(C)c1` gave IL-1B inflam inh inactive, CtBP-E1A blk inactive, TDP1 cell CPT 2.1µM, TDP1 cell noCPT 1.8µM and Six1-Eya2 blk inactive.
`O=C(Nc1ccc(F)cc1Cl)C1CCN(C(=O)Nc2ccccc2)CC1` gave IL-1B inflam inh inactive, CtBP-E1A blk inactive, TDP1 cell CPT inactive, TDP1 cell noCPT inactive, TDP1 inh inactive and Six1-Eya2 blk inactive.
Oc1cc2c(c(Cl)c1O)CCNCC2c1ccccc1 (stereo not drawn) was read as IL-1B inflam inh inactive, CtBP-E1A blk inactive, TDP1 cell CPT 8.2µM, TDP1 cell noCPT 8.2µM!, TDP1 inh inactive and Six1-Eya2 blk inactive.
For CCOC(=O)NC(NCc1ccccc1)(C(F)(F)F)C(F)(F)F the results were IL-1B inflam inh inactive, CtBP-E1A blk inactive, TDP1 cell CPT inactive, TDP1 cell noCPT inactive, TDP1 inh inactive and Six1-Eya2 blk inactive.
Cc1ccc(NC(=O)CN2C(=O)/C(=C\c3cccs3)SC2=S)cc1 was read as IL-1B inflam inh inactive, CtBP-E1A blk inactive, TDP1 cell CPT inconclusive, TDP1 cell noCPT inconclusive, TDP1 inh inactive and Six1-Eya2 blk inactive.
O=C1c2cccc3cccc(c23)C(=O)C1(O)O was read as IL-1B inflam inh -94, CtBP-E1A blk inactive, TDP1 cell CPT 1µM, TDP1 cell noCPT 2.3µM and Six1-Eya2 blk inactive.
`O=C(O)C1=CCNCC1` gave IL-1B inflam inh inactive, CtBP-E1A blk inactive, TDP1 cell CPT inactive, TDP1 cell noCPT inactive, TDP1 inh inactive and Six1-Eya2 blk inactive.
Screening CCOc1ccccc1NC(=O)CCNS(=O)(=O)c1ccc(NC(C)=O)cc1 returned IL-1B inflam inh inactive, TDP1 cell CPT inactive, TDP1 cell noCPT inactive and Six1-Eya2 blk inactive.
`COc1ccc(Nc2nnc(SC(C(=O)Nc3ccc(OC)c(Cl)c3)c3ccccc3)s2)cc1` (stereo not drawn) gave IL-1B inflam inh inactive, CtBP-E1A blk inactive, TDP1 cell CPT 23µM, TDP1 cell noCPT 13µM, TDP1 inh inactive and Six1-Eya2 blk inconclusive.
CC(NC(=O)c1ccco1)C(c1cccs1)N1CCN(c2ccccc2F)CC1 (stereo not drawn) was read as IL-1B inflam inh inactive, CtBP-E1A blk inactive, TDP1 cell CPT inconclusive, TDP1 cell noCPT inconclusive, TDP1 inh inactive and Six1-Eya2 blk inactive.
Screening Cc1coc2c1c(C)cc1oc(=O)c(CC(=O)NCCC(=O)O)c(C)c12 returned IL-1B inflam inh inactive, TDP1 cell CPT inactive, TDP1 cell noCPT inactive and Six1-Eya2 blk inactive.
For CC(C)CC(=O)Nc1ccc2c(c1)nc(CCN1CCCCC1)n2C the results were IL-1B inflam inh inactive, TDP1 cell CPT inactive, TDP1 cell noCPT inactive and Six1-Eya2 blk inactive.
For COC(=O)c1ccccc1NC(=S)NC(=O)c1ccccc1C the results were IL-1B inflam inh inactive, CtBP-E1A blk inactive, TDP1 cell CPT 23µM, TDP1 cell noCPT inactive, TDP1 inh inactive and Six1-Eya2 blk inactive.
For COc1ccc(Cn2c(C(=O)O)c(CNC3CCCCCC3)c3ccc(OC)cc32)cc1 the results were TDP1 cell CPT 16µM, TDP1 cell noCPT inconclusive and TDP1 inh inactive.
For Cc1ccc(C)c2[nH]c(=O)c(CN(Cc3nnnn3C3CCCCC3)CC3CCCO3)cc12 (stereo not drawn) the results were IL-1B inflam inh inconclusive, CtBP-E1A blk inactive, TDP1 cell CPT 15µM, TDP1 cell noCPT 23µM, TDP1 inh inactive and Six1-Eya2 blk inactive.
Screening COc1ccc(/C=N/NC(=O)c2nc(-c3ccccc3)cc(-c3ccccc3)n2)cc1O returned IL-1B inflam inh -82, CtBP-E1A blk inactive, TDP1 cell CPT 13µM, TDP1 cell noCPT 16µM, TDP1 inh inactive and Six1-Eya2 blk inconclusive.
For Cc1cccc(Cc2c(C)nc3nc(SCc4ccccc4F)nn3c2C)c1 the results were TDP1 cell CPT 13µM, TDP1 cell noCPT 9.2µM and TDP1 inh inactive.
CCOc1ccc2nc(N(CCCN(C)C)C(=O)c3ccc4c(c3)CCCC4)sc2c1 was read as IL-1B inflam inh -58, CtBP-E1A blk inactive, TDP1 cell CPT inconclusive, TDP1 cell noCPT inconclusive, TDP1 inh inactive and Six1-Eya2 blk inactive.
For COc1cccc2c(=O)cc(C)n(CC(=O)Nc3cccc(C)c3)c12 the results were IL-1B inflam inh inactive, TDP1 cell CPT inconclusive, TDP1 cell noCPT 18.4µM, TDP1 inh inactive and Six1-Eya2 blk inactive.
For Cc1ccc(NC(=O)CS(=O)CC(=O)Nc2cccc(C)c2C)cc1F (stereo not drawn) the results were IL-1B inflam inh inactive, CtBP-E1A blk inactive, TDP1 cell CPT inactive, TDP1 cell noCPT inactive, TDP1 inh inactive and Six1-Eya2 blk inactive.
Cc1ccc2[nH]c(CNC(=O)c3ccccc3F)cc2c1 was read as IL-1B inflam inh inactive, CtBP-E1A blk inactive, TDP1 cell CPT inactive, TDP1 cell noCPT inactive, TDP1 inh inactive and Six1-Eya2 blk inactive.
`CCC(=O)c1ccc(OCC(O)CNCc2ccc(F)cc2)cc1` (stereo not drawn) gave IL-1B inflam inh inactive, CtBP-E1A blk inactive, TDP1 cell CPT inactive, TDP1 cell noCPT inactive, TDP1 inh inactive and Six1-Eya2 blk inactive.
`O=C1c2cccc([N+](=O)[O-])c2C(=O)N1c1ccccc1` gave IL-1B inflam inh inactive, CtBP-E1A blk inactive, TDP1 cell CPT inactive, TDP1 cell noCPT inactive, TDP1 inh inactive and Six1-Eya2 blk inactive.
CCOC(=O)Nc1ccc2c(CNC(C)c3ccccc3OC)cc(=O)oc2c1 (stereo not drawn) was read as IL-1B inflam inh inactive, CtBP-E1A blk inactive, TDP1 cell CPT inconclusive, TDP1 cell noCPT 23µM, TDP1 inh inactive and Six1-Eya2 blk inactive.
For COc1ccc(CSC(=S)NNc2ccccc2)cc1 the results were IL-1B inflam inh inactive, CtBP-E1A blk inactive, TDP1 cell CPT inconclusive, TDP1 cell noCPT 18.4µM and Six1-Eya2 blk inactive.
`CCCC(=O)NC(NC(=S)Nc1ccc(N=Nc2ccccc2)cc1)C(Cl)(Cl)Cl` (stereo not drawn) gave IL-1B inflam inh inconclusive, CtBP-E1A blk inactive, TDP1 cell CPT 5.17µM, TDP1 cell noCPT 5.17µM, TDP1 inh inactive and Six1-Eya2 blk inactive.
